Experimental data taken from paper PMC4336329 (PLoS ONE, 2015).
The campaign covered roughly 310,000 compounds. About 2,200 (0.71%) showed an effect of 50% or more. Effects have a minus sign here. What follows is part of a selection rich in strong results, with near analogues and random picks from the rest.

Biological target: human ether-à-go-go-related gene (hERG) potassium channel (human, UniProt Q12809)
Experiment: primary screen, population patch clamp on CHO cells stably expressing hERG; higher = less effect of the substance

human ether-à-go-go-related gene (hERG) potassium channel, sequence (Q12809 whole entry, looked up): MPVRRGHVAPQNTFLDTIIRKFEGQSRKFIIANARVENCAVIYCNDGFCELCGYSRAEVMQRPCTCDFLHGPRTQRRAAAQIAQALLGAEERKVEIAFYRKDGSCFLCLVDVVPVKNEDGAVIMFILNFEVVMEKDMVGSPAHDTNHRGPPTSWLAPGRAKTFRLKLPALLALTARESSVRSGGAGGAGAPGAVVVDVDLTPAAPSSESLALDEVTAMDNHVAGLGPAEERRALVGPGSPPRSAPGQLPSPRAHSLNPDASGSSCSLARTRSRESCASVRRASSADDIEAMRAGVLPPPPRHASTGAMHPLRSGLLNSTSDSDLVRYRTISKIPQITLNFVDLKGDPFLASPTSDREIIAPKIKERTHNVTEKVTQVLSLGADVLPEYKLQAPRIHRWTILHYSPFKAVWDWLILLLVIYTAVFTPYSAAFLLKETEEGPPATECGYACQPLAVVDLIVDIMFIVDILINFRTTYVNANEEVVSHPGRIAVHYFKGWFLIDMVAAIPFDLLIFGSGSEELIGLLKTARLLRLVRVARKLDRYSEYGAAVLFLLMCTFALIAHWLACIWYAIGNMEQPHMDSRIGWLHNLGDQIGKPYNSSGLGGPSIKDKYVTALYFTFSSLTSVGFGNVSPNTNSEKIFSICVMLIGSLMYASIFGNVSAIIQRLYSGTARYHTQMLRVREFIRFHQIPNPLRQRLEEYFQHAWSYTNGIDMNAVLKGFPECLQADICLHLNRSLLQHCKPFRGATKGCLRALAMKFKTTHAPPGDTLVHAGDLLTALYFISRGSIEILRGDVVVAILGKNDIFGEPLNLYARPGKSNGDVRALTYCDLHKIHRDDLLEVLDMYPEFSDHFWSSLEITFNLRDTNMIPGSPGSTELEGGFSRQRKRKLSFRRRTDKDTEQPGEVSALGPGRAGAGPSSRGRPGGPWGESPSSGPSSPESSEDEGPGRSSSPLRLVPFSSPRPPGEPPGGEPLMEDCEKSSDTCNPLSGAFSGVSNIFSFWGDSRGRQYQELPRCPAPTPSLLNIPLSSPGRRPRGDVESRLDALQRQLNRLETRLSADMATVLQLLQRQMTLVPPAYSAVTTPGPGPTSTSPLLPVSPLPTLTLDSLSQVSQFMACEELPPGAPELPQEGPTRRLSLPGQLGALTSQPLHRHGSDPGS

Row | SMILES | hERG current change (%, negative = inhibition) at 1uM [%]
1 | COC(=O)c1ccc(NC(=O)c2cc[n+]([O-])cc2)cc1 | 10.9
2 | O=C(NCc1cccnc1)c1ccc(CS(=O)(=O)Cc2ccc(Cl)cc2)o1 | 3.03
3 | COc1ccc(/C=C2\SC(=S)N(CCC(=O)N3CCCCC3)C2=O)cc1 | -2.37
4 | CCN1CCN(Cc2nc(N)nc(Nc3ccc(C)c(C)c3)n2)CC1 | -14.8
5 | COc1ccc(CCNC(=O)c2cc3c(=O)n4ccccc4nc3n(CC3CCCO3)c2=N)cc1OC (stereo not drawn) | -90.3
6 | Fc1ccc(-n2cc(CNCCc3cccnc3)c(-c3ccccc3Cl)n2)cc1 | -10
7 | OCC1(CCc2ccccc2)CCN(Cc2cc(Cl)ccc2O)CC1 | -5.01
8 | Nc1c(Cl)cc(C(=O)c2c3ccc(C(F)(F)F)cc3[n+]([O-])n2CCC[NH3+])cc1Cl.[Cl-] | -37.3
9 | CCCNC(=O)CCC(NS(=O)(=O)c1ccc(C)cc1)C(=O)NCCC (stereo not drawn) | 7.66
10 | CN1CCN(C(=O)c2cc3ccccc3oc2=O)CC1 | 8.34
11 | CCCCOc1ccc(CSC2=NCCN2)cc1[N+](=O)[O-].Cl | -22.3
12 | OCCC1CN(Cc2ccn[nH]2)CCN1Cc1ccc(F)c(F)c1 (stereo not drawn) | 8.07
13 | CCOC(=O)c1c(NC(=O)Cc2ccccc2)sc2c1CCN(CC)C2.Cl | -18.3
14 | COc1ccc(NC(=O)CN2CCN(S(=O)(=O)N3CCCCCC3)CC2)cc1 | -60.8
15 | Cc1ccc2nc3c(cc(C(=O)NC4CCCCC4)c(=N)n3C3CCCCC3)c(=O)n2c1 | -72.7
16 | COc1cccc(CC2(CO)CCCN(C/C=C/c3ccccc3OC)C2)c1 (stereo not drawn) | -32.8
17 | CC(C)=CCN1CCN(Cc2cccn2-c2ncccn2)CC1CCO (stereo not drawn) | -3.9
18 | Cc1ccc(CN2C3=NCCCN3c3ccccc32)cc1.Cl | -29.6
19 | Cc1c(CC(=O)O)c(=O)oc2c(C)c3occ(-c4ccccc4)c3cc12 | 19.9
20 | CN(c1ccccc1)S(=O)(=O)c1cc(C(=O)N2CCN(c3ccccn3)CC2)ccc1Cl | 16.5
21 | O=C(Nc1ccc(C(F)(F)F)cc1)c1csc(-c2ccncc2)n1 | -2.94
22 | OC(COc1ccc(Cl)cc1)CN1CCN(c2ccccn2)CC1 (stereo not drawn) | -37.7
23 | COc1ccccc1N1CCN(Cc2ccc(SC)cc2)CC1.O=C(O)C(=O)O | -53.8
24 | N=c1c(C(=O)NCC2CCCO2)cc2c(=O)n3ccccc3nc2n1Cc1ccco1 (stereo not drawn) | -83.1
25 | COCCNS(=O)(=O)c1ccc(C2CNC(=O)C2)cc1 (stereo not drawn) | 11.3
26 | NC(=O)NCCCC(NC(=O)c1ccc(C#CC2(O)CCCCC2)cc1)C(=O)O (stereo not drawn) | 8.16
27 | CCN1/C(=C/c2ccc3cc(C)ccc3[n+]2CC)Sc2ccc3sccc3c21.[I-] | 10.9
